Data reported in PubChem BioAssay (NCI).
About 83,000 compounds went through this panel and 20% of them were active in at least one assay; those are over-represented in the sample as a whole.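 Percent growth is the endpoint: 0 to 100 indicates growth inhibition (40 means 60% inhibition), 0 means no net growth, and negative values indicate cell death.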 A number with no mark means an inactive call. Active and inactive are the calls of the source. Rule for the calls: active = growth percent below 10; inactive = the rest.

How the values were obtained:
Assay in all cases: NCI-60 one-dose screen, 48 h (100 = growth as untreated, 0 = no growth, -100 = all killed)
Conditions in all cases: 10 µM unless noted
HCT-15 colon = tested on: HCT-15 colon
HT29 colon = tested on: HT29 colon
SNB-75 CNS = tested on: SNB-75 CNS
SNB-19 CNS = tested on: SNB-19 CNS
U251 CNS = tested on: U251 CNS
PC-3 prostate = tested on: PC-3 prostate
SK-MEL-5 melanoma = tested on: SK-MEL-5 melanoma
UACC-62 melanoma = tested on: UACC-62 melanoma
LOX IMVI melanoma = tested on: LOX IMVI melanoma
SK-MEL-28 melanoma = tested on: SK-MEL-28 melanoma
SK-MEL-2 melanoma = tested on: SK-MEL-2 melanoma
EKVX NSCLC = tested on: EKVX NSCLC
SN12C renal = tested on: SN12C renal
UO-31 renal = tested on: UO-31 renal
TK-10 renal = tested on: TK-10 renal
ACHN renal = tested on: ACHN renal
CAKI-1 renal = tested on: CAKI-1 renal
A498 renal = tested on: A498 renal
CCRF-CEM leukemia = tested on: CCRF-CEM leukemia
MOLT-4 leukemia = tested on: MOLT-4 leukemia

SMILES	growth (HCT-15 colon)	growth (HT29 colon)	growth (SNB-75 CNS)	growth (SNB-19 CNS)	growth (U251 CNS)	growth (PC-3 prostate)	growth (SK-MEL-5 melanoma)	growth (UACC-62 melanoma)	growth (LOX IMVI melanoma)	growth (SK-MEL-28 melanoma)	growth (SK-MEL-2 melanoma)	growth (EKVX NSCLC)	growth (SN12C renal)	growth (UO-31 renal)	growth (TK-10 renal)	growth (ACHN renal)	growth (CAKI-1 renal)	growth (A498 renal)	growth (CCRF-CEM leukemia)	growth (MOLT-4 leukemia)
COc1ccc2nc3cc(Cl)ccc3c(Nc3ccc(O)c(CN4CCCC4)c3)c2c1	0.129% (active)	-22.8% (active)	31.5%	62.5%	0.559% (active)	24.2%	41.1%	51.9%	-68.6% (active)	82.9%	-57.6% (active)	51.3%	47.8%	-46.2% (active)	10.2%	-38.9% (active)	8.96% (active)	62.3%	-6.84% (active)	0.985% (active)
COc1cc(NCc2cn(-c3ccc(C(=O)O)cc3)nc2-c2ccc(C(=O)O)cc2)cc(OC)c1OC	106%	106%	77.8%	97.4%	92.2%	96.9%	95.2%	94.4%	95.9%	103%	102%	93.1%	94.7%	88.9%	91.6%	102%	87.9%	66%	-17.9% (active)	110%
Cc1ccc(S(=O)(=O)n2cc(C(=O)C(=O)N3CCCCC3)c3ccccc32)cc1	79.9%	88.3%	73.8%	97.7%	91.3%	52.1%	47.3%	49.5%	71.9%	172%	90.6%	74.8%	85.3%	53.6%	103%	65.6%	58.9%	90.8%	74.9%	86.9%
O=C(CCCSc1nc(-c2ccccc2)cc(-c2ccccc2)n1)NO	20.4%	2.72% (active)	9.8% (active)	21.6%	-13.2% (active)	26.2%	-17.3% (active)	-20.9% (active)	-25.3% (active)	26%	3.29% (active)	10.3%	12.3%	-13.9% (active)	9.4% (active)	0.594% (active)	1.69% (active)	-15.6% (active)	3.58% (active)	4.55% (active)
CCCSc1nc(N)nc2nc[nH]c12	104%	112%	108%	102%	107%	99.4%	101%	87.6%	99.3%	126%	106%	106%	98.3%	93.5%	154%	96.4%	128%	123%	115%	121%
O=[N+]([O-])c1cc(CCl)ccc1OCCBr	91.1%	96.7%	86.6%	107%	101%	98.1%	98.6%	96.8%	95%	110%	106%	104%	99.7%	80.8%	101%	107%	92%	91.9%	86.6%	109%
CCOC(=O)COc1c(C)cc(SSc2cc(C)c(OCC(=O)OCC)c(C)c2)cc1C	88.8%	97.8%	87.9%	109%	75.4%	65.2%	94.6%	87.3%	103%	100%	100%	107%	102%	82.4%	87.5%	107%	106%	99.8%	82.5%	82.5%
CC1(C)C(=NO)C(C)(C)C1=NO	102%	105%	96.5%	107%	113%	90.7%	103%	109%	108%	113%	117%	114%	110%	104%	104%	112%	109%	109%	7.92% (active)	8.62% (active)
CC(C)CCNCC(C)(C)O	99.1%	103%	90.3%	109%	104%	98.6%	113%	111%	101%	122%	107%	106%	110%	92.3%	104%	107%	99.1%	105%	116%	110%
CC(C)=CCC[C@](C)(O)[C@H]1CC[C@]2(C)[C@@H]1CC[C@@H]1[C@@]3(C)CC/C(=N/O)C(C)(C)[C@@H]3CC[C@]12C	29.7% [100 µM]	-43.5% [100 µM] (active)	-38.8% [100 µM] (active)	-28.8% [100 µM] (active)	-81.5% [100 µM] (active)	-52.1% [100 µM] (active)	-45.3% [100 µM] (active)	-59.2% [100 µM] (active)	-9.59% [100 µM] (active)	-36.1% [100 µM] (active)	-23.2% [100 µM] (active)	2.6% [100 µM] (active)	-42.4% [100 µM] (active)	-17.7% [100 µM] (active)	-39.1% [100 µM] (active)	-72% [100 µM] (active)	-58.4% [100 µM] (active)	-15.7% [100 µM] (active)	23.1% [100 µM]	2.24% [100 µM] (active)
O=C(NCCCNC(=O)OCc1ccc2cccc(O)c2n1)OCc1ccc2cccc(O)c2n1	1.71% (active)	17%	28.4%	54.6%	39.8%	56.6%	61.5%	39.6%	-73.2% (active)	64.3%	71.3%	79.9%	40.4%	26.9%	49.6%	19.8%	21%	60.9%	6.81% (active)	21.7%
CCN1c2ccccc2C(Cl)(c2ccc(N(C)C)cc2)c2ccccc21	73.6%	3.81% (active)	68.5%	53.8%	19.5%	25.6%	78.9%	51.6%	18.9%	86.2%	81.5%	69.1%	46.1%	57.6%	62.8%	72.7%	62.9%	135%	17%	65.6%
O=C(NCCCNC(=O)OCc1ccc2c(Br)cc(Br)c(O)c2n1)OCc1ccc2c(Br)cc(Br)c(O)c2n1	-34.4% (active)	-73% (active)	-87.6% (active)	44.6%	-70.4% (active)	-25.5% (active)	-77.7% (active)	-87.1% (active)	-92% (active)	-75.9% (active)	-6.76% (active)	-5.94% (active)	-77.4% (active)	-100% (active)	-89% (active)	-100% (active)	-92% (active)	-2.82% (active)	4.23% (active)	0.977% (active)
CCN(CC)CCCNCc1cc(-c2ccccc2)nc2ccccc12	15.3%	55.1%	73.6%	82.5%	21.5%	75%	69.6%	95.6%	9.8% (active)	92.7%	109%	93.7%	48%	23.7%	46.8%	101%	100%	75.2%	11.8%	8.2% (active)
C=C(C)[C@@H]1CC[C@]2(C(=O)NCCNCCNCCN)CC[C@]3(C)[C@H](CC[C@@H]4[C@@]5(C)CCC(=O)C(C)(C)[C@@H]5CC[C@]43C)[C@@H]12	-36.6% [100 µM] (active)	-77.4% [100 µM] (active)	-41.5% [100 µM] (active)	-78.5% [100 µM] (active)	-81.8% [100 µM] (active)	-24.6% [100 µM] (active)	-86.2% [100 µM] (active)	-77.9% [100 µM] (active)	-68.2% [100 µM] (active)	-73.9% [100 µM] (active)	56.4% [100 µM]	11.4% [100 µM]	-88.5% [100 µM] (active)	-96.4% [100 µM] (active)	-77.7% [100 µM] (active)	-83.3% [100 µM] (active)	-8.79% [100 µM] (active)	80.8% [100 µM]	-11.3% [100 µM] (active)	-16.3% [100 µM] (active)
